From PubChem BioAssay
HT1080 IDH1KD tx: kills HT-1080 cells with IDH1 knockdown; HT-1080 IDH1 knockdown viability, ATP luminescence, 48 h; Potency, µM (top dose mostly 46.1 µM), without a hit: at the highest dose activity, negative = toxicity, most hits filed as cytotoxic; 2% of 360,000 active; AID 686971;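 further: potency means the concentration at half of the fitted maximal effect; 0% = DMSO wells and -100% = cell-free medium wells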
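Cytotoxicity counter-line: IDH1KD HT-1080, 48 h, CellTiter-Glo. Curves classed by r2, magnitude and activity.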
TDP1 cell noCPT: qHTS for Inhibitors of human tyrosyl-DNA phosphodiesterase 1 (TDP1): qHTS in cells in absence of CPT; DT40 Tdp1-/- hTDP1 cells, no CPT, ATP luminescence, 48 h; Potency, µM (doses to about 46.2 µM), inactives show top-dose activity change, negative = growth inhibition, most hits filed as inhibitors; 15% of 420,000 active; AID 686978, 2013; further: potency means the concentration at half of the fitted maximal effect; nearly all actives have a fitted effect of over 55% in size
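Readout: luminescence from CellTiter-Glo after 30 min in the dark at RT. Cells: DT40 Tdp1-/- with stable hTDP1, 400/well. Exposure: compounds alone, ≥48 hr, 37 °C.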
DT40 TDP1 CPT: DT40-hTDP1 cell growth loss with CPT; Potency, µM (series often up to 46.2 µM), without a hit: at the highest dose activity change, negative = growth inhibition, actives largely listed as inhibitors; AID 686979; 12% of 420,000 active; chicken DT40 Tdp1-/-;hTDP1 cells + 20 nM CPT, ATP luminescence, 48 h; further: potency means the concentration at half of the fitted maximal effect; nearly all actives have a fitted effect of over 55% in size
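Chicken DT40 Tdp1-/- cells complemented with human TDP1, 400 cells/well, exposed to compounds plus 20 nM camptothecin for at least 48 h at 37 C; viability read as ATP content by CellTiter-Glo luminescence.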
12-LOX inh: inhibitors of human 12S-lipoxygenase ALOX12; AID 1671190; purified 12hLO, xylenol orange hydroperoxide absorbance; 1.1% of 580,000 active; Potency, µM (series often up to 108 µM), for inactives: top-dose activity change, negative = inhibition, hits mostly inhibitors; further: potency means the concentration at half of the fitted maximal effect
Target sequence (P18054 whole entry, looked up): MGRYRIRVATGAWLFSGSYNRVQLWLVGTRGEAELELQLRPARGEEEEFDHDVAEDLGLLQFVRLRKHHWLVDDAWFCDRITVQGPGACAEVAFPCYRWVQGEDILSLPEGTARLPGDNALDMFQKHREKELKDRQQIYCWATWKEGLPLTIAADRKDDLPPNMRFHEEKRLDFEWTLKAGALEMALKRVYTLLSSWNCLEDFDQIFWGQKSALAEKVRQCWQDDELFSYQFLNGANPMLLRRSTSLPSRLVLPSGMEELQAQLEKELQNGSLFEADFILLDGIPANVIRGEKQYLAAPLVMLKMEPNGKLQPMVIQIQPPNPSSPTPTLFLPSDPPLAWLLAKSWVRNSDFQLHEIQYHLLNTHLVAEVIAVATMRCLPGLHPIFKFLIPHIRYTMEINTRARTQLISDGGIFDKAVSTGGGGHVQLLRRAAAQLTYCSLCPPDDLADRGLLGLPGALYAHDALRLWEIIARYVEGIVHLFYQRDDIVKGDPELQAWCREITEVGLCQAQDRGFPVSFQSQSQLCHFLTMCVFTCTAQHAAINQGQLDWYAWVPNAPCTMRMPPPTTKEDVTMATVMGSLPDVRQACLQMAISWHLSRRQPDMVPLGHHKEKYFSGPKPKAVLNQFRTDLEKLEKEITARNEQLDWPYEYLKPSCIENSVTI
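Purified human 12hLO (150 nM final) in 25 mM Hepes, 0.01% Triton X-100, pH 7.0 was preincubated 15 min at room temperature with compound. Then 40 uM arachidonic acid was added, 30 min. Hydroperoxide was read by Fe-XO absorbance ratio 573/405 nm.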
HT1080NT lethal: kills 2HG-producing HT-1080-NT fibrosarcoma cells; HT-1080-NT fibrosarcoma viability, CellTiter-Glo ATP luminescence, 48 h; Potency, µM (highest dose often 46.1 µM), without a hit: at the top dose activity, negative = less viability, usual class: cytotoxic; 1.6% of 360,000 active; AID 686970;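 further: NT is the 2HG producing partner of a matched IDH1 knockdown line; potency means the concentration at half of the fitted maximal effect; 0% = DMSO-treated cells and -100% = media-only wells without cells; nearly all actives have a fitted effect of over 55% in size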
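Read-out is CellTiter-Glo luminescence after 10 minutes at room temperature, following 48 hours' compound treatment of HT-1080-NT cells (750 cells/well, RPMI, 5% FBS, 37 degrees C).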
IL1B secr inh: inflammasome signaling inhibition, IL-1 beta readout; AID 743279; 4.7% of 360,000 active; activity change, % at 57.5 µM; THP-1 LPS/ATP IL-1B secretion, AlphaLISA, 16 h; hits give low values; in the data active means activity change below about -50%; inconclusive means mostly about -30% to -49%
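Secreted IL-1B measured by AlphaLISA bead assay after 16 h compound exposure of THP-1 cells; compounds (final up to 57.5 uM) added 1 h before LPS (250 ng/mL) and ATP (1.25 mM) stimulation; lower signal means less secretion.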
* hit, by the source's call; i = inactive; ? = inconclusive; / = no result given; [ ] = dose if it differs, or a comment. The full list was thinned out, with hits kept by preference. Unless noted, the call rests on the fitted dose curve; in most records, active means well fitted curve in the direction sought with a large enough effect; inconclusive means small, poorly fitted or top-dose-only effect, or another doubt; inactive means no such curve, though single readings can be large; an effect the other way counts as inactive or inconclusive. Unless noted, on the % scale 0 is the no-effect control and ±100 the full control effect.

SMILES | HT1080 IDH1KD tx | TDP1 cell noCPT | DT40 TDP1 CPT | 12-LOX inh | HT1080NT lethal | IL1B secr inh
Cc1ccccc1C(=O)N1CCN(c2ccc(NC(=O)c3ccco3)cc2)CC1 | 1% | ? | -15% | 17% | 2% | /
Cc1onc(-c2c(F)cccc2Cl)c1C(=O)NC1CCCCCC1 | -11% | 29µM* | ? | ? | 18% | 1
O=C(CCC1CCN(C(=O)c2ccccc2)CC1)Nc1ccc(F)cc1 | / | / | / | 18% | / | /
CC(=O)c1sc(Nc2ccc(Oc3ccccc3)cc2)nc1C | ? | 21µM* | ? | -13% | ? | 47
Cc1ccc(-n2ncc(C(=O)NCCN3CCCC3)c2C2CCN(C(=O)OC(C)(C)C)CC2)cc1 | / | ? | 23µM* | -12% | / | /
Cc1ccc(NC(=O)CCC(=O)N2Cc3ccccc3Oc3ncccc32)cc1Cl | / | ? | 23µM* | -27% | / | /
CCOC(=O)N1CCN(C(=S)NC(=O)c2cncc(Br)c2)CC1 | 0% | ? | ? | -29% | -1% | 42
O=C(CCCCn1c(=O)c2ccccc2n(Cc2ccccc2F)c1=O)NCc1ccc2c(c1)OCO2 | / | ? | -4% | -19% | / | /
Cc1onc(-c2c(F)cccc2Cl)c1C(=O)c1ccccc1O | 26µM* | ? | -28% | 0% | ? | -11
COc1cccc(-c2cc(C(=O)NCc3cccnc3)c3c(c2)N(C)CCO3)c1OC | / | / | / | 13%[176 µM] | / | /
Cc1ccc(O)c(N=Cc2ccc(C)s2)c1 | -6% | -15% | -17% | ? | -7% | 3
O=C(NCCn1cc(SCc2ccccc2)c2ccccc21)c1cccs1 | / | 7.3µM* | 15µM* | ? | / | /
COc1ccc(/C=C/C(=O)NCc2cn(C)nc2C)cc1COc1ccc(Br)cc1 | ? | -30% | -8% | -14% | -28% | ?
O=C(NC1CCCCC1)N1CCN(c2ccc([N+](=O)[O-])cc2)CC1 | -2% | ? | 13µM* | i | -4% | ?
O=C(N/N=C/c1ccccc1O)C(=O)N1CCCCCC1 | 8.2µM* | ? | ? | i | ? | 164
COc1ccc(C(=O)N(c2ccc(OC)cc2)S(=O)(=O)c2cccs2)cc1 | 0% | ? | ? | -7% | -1% | 25
Cc1ccc(C(=O)NNc2ncnc3c2cnn3C)cc1 | 1% | -6% | 4% | 0% | 15% | 6
CCCc1[nH]nc2c1C(c1ccncc1)C(C#N)=C(N)O2 (stereo unspecified) | 14%[9.24 µM] | -17% | -11% | 0% | 11% | 0
Cc1cc(N2CCN(C)CC2)ccc1NC(=O)c1cccc(S(=O)(=O)N2CCc3ccccc3C2)c1 | -103% | 18µM* | 23µM* | 13% | ? | -103*
O=C(/C=C1\NC2(CCCC2)Cc2ccccc21)C(=O)N/N=C/c1ccc(O)c(O)c1 | ? | 4.6µM* | 5.8µM* | 35µM* | ? | ?
COc1c2c(cc3oc(=O)ccc13)OC(C)(C)C=C2 | -5% | 26µM* | ? | ? | 0% | 10
CCN(CC)C(=O)CSc1nc(-c2ccc(C)cc2)nc2c1Cc1c(CO)cnc(C)c1O2 | / | 8.2µM* | 9.2µM* | -2% | / | /
COc1ccc(C(=O)c2[nH]c(N)c(C(=O)NCCc3c[nH]c4ccccc34)c2-c2ccc(Cl)c(F)c2)cc1 | 21µM* | 18µM* | ? | 116% | ? | -17
COc1ccc(CC(=O)Nc2ccc3c(c2)CN(Cc2cccc(OC)c2OC)C(=O)C(C)O3)cc1 (stereo unspecified) | / | / | / | 20% | / | /
COc1ccc(C(=O)c2sc(Nc3cccc(C(F)(F)F)c3)nc2N)cc1OC | / | / | / | -62% | / | /
SMILES | HT1080 IDH1KD tx | TDP1 cell noCPT | DT40 TDP1 CPT | 12-LOX inh | HT1080NT lethal | IL1B secr inh
Cc1ccccc1NC(=O)CSc1nc(N)c(C#N)cc1C#N | 5% | -5% | -9% | 0% | 11% | -4
COc1cc2c(cc1OC)C(C)N(C(=O)C1COc3ccccc3O1)CC2 (stereo unspecified) | -26% | 26µM* | 16µM* | -16% | -11% | -51*
COc1ccc2cc(C(=O)N/N=C/c3cc(OC)c(OC)c(OC)c3)[nH]c2c1 | -1% | -9% | -22% | -1% | -4% | ?
Cc1cccc(NC(=O)Cn2c(=O)n(Cc3ccc4c(c3)OCO4)c(=O)c3oc4ccccc4c32)c1C | / | 7.3µM* | 7.3µM* | -35% | / | /
COc1ccc(CCNC(=O)CSc2cn(CCNC(=O)c3ccc(OC)c(OC)c3)c3ccccc23)cc1OC | / | 23µM* | ? | 0% | / | /
N#Cc1ccc(C(=O)N2CCC3CC2c2cc(N4CCCCC4)ccc23)cc1 (stereo unspecified) | -1% | 16µM* | 16µM* | 11% | -2% | 10
COCc1c(C(=O)NCCOc2ccc(Cl)cc2)oc2ccccc12 | 0% | 23µM* | 26µM* | 24% | -6% | 3
CC(Sc1nncn1-c1ccccc1)C(=O)Nc1ccc(N(C)C)cc1 (stereo unspecified) | / | / | / | -3% | / | /
O=C(Nc1nc2ccc(Cl)cc2s1)C1CC1 | -5% | ? | -27% | ? | -11% | 25
COc1ccc(/C=C2\Oc3cc(OS(C)(=O)=O)ccc3C2=O)cc1 | / | / | / | -19% | / | /
CCCCCCc1cc2cc(C(=O)Nc3ccccc3OC)c(=O)oc2cc1O | 2% | 16µM* | 16µM* | -1% | 6% | 7
O=S(=O)(c1ccc(Br)cc1)N1CCN(c2ccccc2)CC1 | 1% | -2% | 13% | 27% | 14% | 8
Cc1ccccc1OCCNC(=O)c1ccccc1Sc1ccccc1C#N | -1% | 16µM* | -21% | 5% | 0% | -17
CN1C=C/C(=C\c2cc[n+](C)c3ccccc23)c2ccccc21 | 6.5µM* | 0.0082µM* | 0.21µM* | ? | ? | -71*
CCCCNc1nc(=S)n(-c2ccccc2)c(C)c1C(C)=O | 16µM* | 23µM* | 16µM* | ? | ? | -91*
COc1ccc(S(=O)(=O)N2CCc3c(C(=O)N4CCCC4)cccc32)cc1 | / | / | / | 40% | / | /
COc1ccc(Oc2nc3c(C)cccn3c(=O)c2/C=C(\C#N)C(N)=O)cc1 | ? | 1.8µM* | ? | 0% | ? | 23
COc1ccccc1Nc1nc(-c2sc(N)nc2C)cs1 | -13% | ? | -15% | ? | -10% | -12
O=C1N(c2ccccc2)C[C@@H]2C[C@@H](c3cccs3)N3CCC[C@@]123 | -3% | -28% | -24% | ? | 5% | -5
O=C1CCCC/C=C\C[C@H](CC(=O)N(CCO)Cc2ccccc2)C(=O)N[C@@H](c2ccccc2)CO1 | 15% | -22% | ? | 10% | 14% | 26
O=Nc1c(O)n(Cc2ccccc2)c2ccccc12 | -23% | -1% | -3% | 47% | -21% | -2
